The text below walks through data of PubChem BioAssay (EPA / NIEHS).

The structures appear in SMILES notation. The source made the active and inactive calls. Rule for the calls: active = hit-call score of the fitted dose curve at least 0.9, where 1 is the maximum; inactive = score below 0.9.

Assay [1] in a line: BSK_CASM3C_SRB: Viability Assessment in the BioMAP Diversity Plus: CASM3C Assay (AID 2283050).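 Note: total protein by SRB staining as cytotoxicity measure in parallel cultures; cells exposed to compound for 24 h.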 Conditions: primary human coronary artery smooth muscle cells.
Read-out in assay [2]: Thrombomodulin, THBD (gene 7056)
As to the kind of experiment: BSK_CASM3C_Thrombomodulin: BioMAP Diversity Plus: CASM3C Assay for Thrombomodulin Biomarker Activity (AID 2283051).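 Note: thrombomodulin protein level measured by ELISA 24 h after dosing.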 Particulars: primary human coronary artery smooth muscle cells; actives raise or lower the signal.

Read-out in assay [3]: Tissue Factor, F3 (gene 2152)
As to the kind of experiment: BSK_CASM3C_TissueFactor: BioMAP Diversity Plus: CASM3C Assay for Tissue Factor Biomarker Activity (AID 2283052).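 Note: cell surface tissue factor protein level read by ELISA.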 Particulars: primary human coronary artery smooth muscle cells; actives raise or lower the signal.

Read-out in assay [4]: Interferon-gamma inducible Protein 10 (IP10), CXCL10 (gene 3627)
As to the kind of experiment: BSK_hDFCGF_IP10: BioMAP Diversity Plus: hDFCGF Assay for Interferon-gamma inducible Protein 10 (IP10) Biomarker Activity (AID 2283053). Conditions: primary human foreskin fibroblasts; actives raise or lower the signal. A digest of the protocol:
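ELISA read-out of IP-10 (CXCL10) from primary human skin fibroblasts, 24 h after compound addition. Gain or loss of signal versus DMSO baseline, bidirectional curve fitting.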

Read-out in assay [5]: Urokinase-type plasminogen activator receptor (uPAR), PLAUR (gene 5329)
As to the kind of experiment: BSK_CASM3C_uPAR: BioMAP Diversity Plus: CASM3C Assay for Urokinase-type plasminogen activator receptor (uPAR) Biomarker Activity (AID 2283054).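 Note: cell-surface uPAR protein level quantified by ELISA.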 Particulars: primary human coronary artery smooth muscle cells; actives raise or lower the signal.

Read-out in assay [6]: Vascular cell adhesion molecule 1 (VCAM1), VCAM1 (gene 7412)
As to the kind of experiment: BSK_CASM3C_VCAM1: BioMAP Diversity Plus: CASM3C Assay for Vascular cell adhesion molecule 1 (VCAM1) Biomarker Activity (AID 2283055).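 Note: VCAM-1 protein level quantified by ELISA on the cells.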 Particulars: primary human coronary artery smooth muscle cells; actives raise or lower the signal.

Read-out in assay [7]: Epidermal growth factor receptor (EGFR), EGFR (gene 1956)
Nature of the assay: BSK_hDFCGF_EGFR: BioMAP Diversity Plus: hDFCGF Assay for Epidermal growth factor receptor (EGFR) Biomarker Activity (AID 2283057). Conditions: primary human foreskin fibroblasts; actives raise or lower the signal. A digest of the protocol: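 ELISA readout of EGFR on human dermal fibroblasts (primary foreskin cells), 24 h post-dosing; bidirectional curve fit vs DMSO baseline, gain or loss of signal scored.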

Read-out in assay [8]: Interleukin-8 (IL8), CXCL8 (gene 3576)
As to the kind of experiment: BSK_hDFCGF_IL8: BioMAP Diversity Plus: hDFCGF Assay for Interleukin-8 (IL8) Biomarker Activity (AID 2283058). Conditions: primary human foreskin fibroblasts; actives raise or lower the signal. A digest of the protocol: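 Cells used are human skin primary fibroblasts. Chemical is added, cultures run 24 h, then IL-8 is quantified by ELISA, and gain or loss versus DMSO control is fitted in both directions.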

Assay [9] is described as follows: BSK_hDFCGF_Proliferation: Cell Proliferation Assessment in the BioMAP Diversity Plus: hDFCGF Assay (AID 2283059).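 Note: curves fitted for both rise and fall of signal versus DMSO baseline.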 Particulars: primary human foreskin fibroblasts. A digest of the protocol: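 Primary human foreskin fibroblasts, sub-confluent; […]; 10% TCA fix, 0.1% SRB stain, A560 total protein. Gain/loss fitted bidirectionally vs DMSO control.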
Read-out in assay [10]: Macrophage colony-stimulating factor (MCSF), CSF1 (gene 1435)
As to the kind of experiment: BSK_hDFCGF_MCSF: BioMAP Diversity Plus: hDFCGF Assay for Macrophage colony-stimulating factor (MCSF) Biomarker Activity (AID 2283060). Conditions: primary human foreskin fibroblasts; actives raise or lower the signal. A digest of the protocol: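 Primary human foreskin fibroblasts dosed with chemical; 24 h later, M-CSF quantified by ELISA; curves fitted in both directions vs DMSO negative control.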

A short description of assay [11]: BSK_hDFCGF_SRB: Viability Assessment in the BioMAP Diversity Plus: hDFCGF Assay (AID 2283061).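 Note: cells exposed to compound for 24 h before the read.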 Particulars: primary human foreskin fibroblasts. A digest of the protocol:
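Readout is SRB absorbance at 560 nm, reflecting total protein in parallel cultures of human foreskin fibroblasts harvested 24 h after chemical dosing. Activity was fitted bidirectionally relative to DMSO.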

Read-out in assay [12]: TIMP metallopeptidase inhibitor 1 (TIMP1), TIMP1 (gene 7076)
Nature of the assay: BSK_hDFCGF_TIMP1: BioMAP Diversity Plus: hDFCGF Assay for TIMP metallopeptidase inhibitor 1 (TIMP1) Biomarker Activity (AID 2283062). Particulars: primary human foreskin fibroblasts; actives raise or lower the signal. In outline:
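Human skin fibroblasts (primary), hDFCGF system; compound exposure 24 h; TIMP-1 by ELISA; bidirectional fit vs DMSO negative control; overt cytotoxicity by SRB in parallel wells.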

Read-out in assay [13]: Monokine induced gamma interferon (MIG), CXCL9 (gene 4283)
As to the kind of experiment: BSK_hDFCGF_MIG: BioMAP Diversity Plus: hDFCGF Assay for Monokine induced gamma interferon (MIG) Biomarker Activity (AID 2283063). Particulars: primary human foreskin fibroblasts; actives raise or lower the signal. A digest of the protocol:
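Chemicals were added to primary human foreskin fibroblast cultures, which were sampled 24 h later. MIG levels were then quantified by ELISA and responses fitted in both directions relative to DMSO.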

Read-out in assay [14]: Matrix Metallopeptidase 1 (MMP1), MMP1 (gene 4312)
As to the kind of experiment: BSK_hDFCGF_MMP1: BioMAP Diversity Plus: hDFCGF Assay for Matrix Metallopeptidase 1 (MMP1) Biomarker Activity (AID 2283064). Conditions: primary human foreskin fibroblasts; actives raise or lower the signal. In outline: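 ELISA read-out of MMP1 from human foreskin fibroblasts (primary skin cells), 24 h post-dose. Gain or loss of signal was fitted bidirectionally versus DMSO negative control; cytotoxicity was checked by SRB in parallel cultures.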

Read-out in assay [15]: Vascular cell adhesion molecule 1 (VCAM1), VCAM1 (gene 7412)
Nature of the assay: BSK_hDFCGF_VCAM1: BioMAP Diversity Plus: hDFCGF Assay for Vascular cell adhesion molecule 1 (VCAM1) Biomarker Activity (AID 2283065).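 For AC50: VCAM-1 protein level quantified by ELISA after 24 h chemical exposure.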 Particulars: primary human foreskin fibroblasts; actives raise or lower the signal. A digest of the protocol:
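Human foreskin fibroblast primary cells, chemical exposure 24 h; VCAM-1 by ELISA; bidirectional fit, DMSO = negative control/baseline.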

Read-out in assay [16]: Plasminogen activator inhibitor-1 (PAI1), SERPINE1 (gene 5054)
As to the kind of experiment: BSK_hDFCGF_PAI1: BioMAP Diversity Plus: hDFCGF Assay for Plasminogen activator inhibitor-1 (PAI1) Biomarker Activity (AID 2283066). Conditions: primary human foreskin fibroblasts; actives raise or lower the signal. A digest of the protocol: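 ELISA readout of PAI-1 from primary human skin fibroblast cultures, 24 h after compound addition. Gain or loss of signal was fitted bidirectionally against DMSO baseline.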

Read-out in assay [17]: Interferon-gamma inducible Protein 10 (IP10), CXCL10 (gene 3627)
Nature of the assay: BSK_KF3CT_IP10: BioMAP Diversity Plus: KF3CT Assay for Interferon-gamma inducible Protein 10 (IP10) Biomarker Activity (AID 2283068). Conditions: primary human keratinocytes with fibroblasts; actives raise or lower the signal. A digest of the protocol:
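In a primary skin co-culture of keratinocytes and fibroblasts, IP-10 is quantified by ELISA at 24 h after dosing. SRB staining of parallel wells monitors overt toxicity. Curves are fitted both directions against DMSO.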

Read-out in assay [18]: Interleukin-1 alpha (IL1a), IL1A (gene 3552)
Nature of the assay: BSK_KF3CT_IL1a: BioMAP Diversity Plus: KF3CT Assay for Interleukin-1 alpha (IL1a) Biomarker Activity (AID 2283070). Particulars: primary human keratinocytes with fibroblasts; actives raise or lower the signal. In outline:
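Primary skin co-culture (keratinocytes, foreskin fibroblasts), 24 h exposure; ELISA for IL-1a; bidirectional curve fit vs DMSO.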

Read-out in assay [19]: TIMP metallopeptidase inhibitor 2 (TIMP2), TIMP2 (gene 7077)
Nature of the assay: BSK_KF3CT_TIMP2: BioMAP Diversity Plus: KF3CT Assay for TIMP metallopeptidase inhibitor 2 (TIMP2) Biomarker Activity (AID 2283071). Particulars: primary human keratinocytes with fibroblasts; actives raise or lower the signal. A digest of the protocol:
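ELISA readout of TIMP-2 in keratinocyte plus foreskin fibroblast co-cultures (human skin primary cells), 24 h post-dose. Gain or loss of signal fitted relative to DMSO.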

Read-out in assay [20]: urokinase plasminogen activator (uPA), PLAU (gene 5328)
Nature of the assay: BSK_KF3CT_uPA: BioMAP Diversity Plus: KF3CT Assay for urokinase plasminogen activator (uPA) Biomarker Activity (AID 2283075). Particulars: primary human keratinocytes with fibroblasts; actives raise or lower the signal. In outline:
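Skin co-culture (keratinocytes + foreskin fibroblasts), human primary; 24 h post-dose; uPA by ELISA; gain/loss fit vs DMSO baseline.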

Consider `CC(C)CCCCCCCOC(=O)c1ccccc1C(=O)OCCCCCCCC(C)C`, for which the result in assay [1], in assay [2], in assay [3], in assay [4], in assay [5] and in [6] was inactive. The result in assay [7], in [8], in assay [9], in assay [10], in assay [11] and in [12] was inactive. Further, the result in [13], in assay [14], in assay [15], in [16], in assay [17] and in assay [18] was inactive. The result in assay [19] and in assay [20] was inactive.

With `CC(=O)/C=C/c1ccccc1`, the outcome in assay [1], in assay [2], in assay [3], in assay [4], in [5] and in assay [6] was inactive. The outcome in assay [7], in assay [8], in assay [9], in assay [10], in [11] and in assay [12] was inactive. Also, the result in [13], in assay [14], in [15], in assay [16], in [17] and in [18] was inactive. Further, the outcome in assay [19] and in [20] was inactive.

By AC50 is commonly meant the midpoint of the concentration-response curve, whichever way the signal moves. Consider `O=C1C(Cl)=C(Cl)C(=O)C(Cl)=C1Cl`, for which the concentration at half-maximal activity (AC50) in [1] was 20 µM (active); in assay [3], 6.19 µM (active); in assay [4], 20 µM (active); in [5], 20 µM (active); in [6], 15.3 µM (active); in assay [8], 28.8 µM (active). Moreover, the concentration at half-maximal activity (AC50) in assay [9] was 1.63 µM (active); in [10], 20 µM (active); in assay [11] it was 6.62 µM (active); in assay [12], 12.5 µM (active); in assay [13], 31.4 µM (active); in [14], 26.8 µM (active). Moreover, the concentration at half-maximal activity (AC50) is 11.1 µM (active) in assay [15]; 27.1 µM (active) in [16]; 23.7 µM (active) in assay [17]; 20.1 µM (active) in [18]; 12.1 µM (active) in assay [19]; 28.5 µM (active) in assay [20]. Moreover, the outcome in assay [2] and in assay [7] was inactive.

Turning to `O=[N+]([O-])O`, the result in assay [1], in assay [2], in assay [3], in assay [4], in [5] and in assay [6] was inactive. Moreover, the result in assay [7], in assay [8], in assay [9], in assay [10], in [11] and in assay [12] was inactive. Besides, the outcome in [13], in [14], in [15], in assay [16], in assay [17] and in assay [18] was inactive. Moreover, the outcome in assay [19] and in [20] was inactive.
